The sample as a whole holds a higher share of hits than the screen did.
HIV RNase H inh-1: inhibitors of HIV-1 reverse transcriptase RNase H; RT-RNase H RNA/DNA duplex cleavage, fluorescence; 65,000 tested, 1.9% active; inhibition, % at 10 µM; AID 565; in the data active = inhibition above about 50%
HIV RNase H inh-2: confirmation of HIV-1 reverse transcriptase RNase H inhibitors. AID 651. Recombinant RT RNase H, fluorescent RNA/DNA duplex cleavage. shares compounds with HIV RNase H inh-1. inhibition, % at 10 µM. 1,000 tested, 39% active; in the data active = inhibition above about 48%; inconclusive = no clear call, values can overlap the other calls
Active calls of the source: *; ? = inconclusive.

SMILES	HIV RNase H inh-1	others
Cc1ccc(Cn2nnc3c(=O)n(CC(=O)NCc4ccc5c(c4)OCO5)cnc32)cc1	-5.8
CC1=C(C(=O)N(C)C)C(c2cccc(Cl)c2)NC(=O)N1 (configuration not stated)	-4.4
Cc1nn(CCC#N)c2c1P(=S)(N1CCCC1)OC(c1ccc(F)cc1)=N2 (configuration not stated)	91.4*	HIV RNase H inh-2=71.5*
C=CCn1c(=O)c2ccccc2n2c(SCC(=O)/C(C#N)=C(\C)N)nnc12	-9.4
Cc1ccc(-n2c(CSc3nc(C)cc(C)n3)nnc2SCC(=O)N2CCCC2)cc1	-2.4
N#CC1=C(N)SC2(CCCCC2)SC1c1ccccc1 (configuration not stated)	59.4*	HIV RNase H inh-2=22.4
Cc1cc(C(=O)NCCC2=CCCCC2)c(C)o1	-20.6
CCCCCn1c(=NC(C)=O)c(C#N)cc2c(=O)n3cccc(C)c3nc21	0.2
COc1ccccc1CN1CC(C(=O)NCc2cccnc2)CC1=O (configuration not stated)	1.4
COC(=O)C(Cc1cnc[nH]1)NC(=O)C1CCC(=O)N1 (configuration not stated)	-6.6
COc1ccc(NCc2cc3cc(OC)ccc3[nH]c2=O)cc1	55.9*	HIV RNase H inh-2=1.0
CSc1nnc2c3cc(C)ccc3n(Cc3ccccc3)c2n1	50.2*	HIV RNase H inh-2=-3.0
O=C(CSc1nc2sc3c(c2c(=O)n1-c1ccccc1)CCCC3)NCc1ccco1	62.3*	HIV RNase H inh-2=52.7*
CNC(=O)C1CC(=O)N(Cc2ccc3c(c2)OCO3)C(=Nc2ccc(OC)cc2)S1 (configuration not stated)	-10.3
CC(C)Sc1nc2c(c(=O)[nH]c(=O)n2C)n1Cc1ccc(Cl)cc1	27.4
O=C(Nc1ccc2c(c1)OCO2)C1CCN(Cc2cnn(-c3ccccc3)c2-n2cccc2)CC1	10.2
Cc1ccc(S(=O)(=O)NCCCN2CCOCC2)c(C)c1	-11.6
C/C(Cl)=C/CSc1nc2c(c(=O)[nH]c(=O)n2C)n1C(C)C	-20.9
Cc1nn(C)c(C)c1NC(=O)CCSc1nc(-c2ccco2)cc(C(F)(F)F)n1	2.6
O=C(c1ccc2c(=O)n(-c3ccccc3)c(=O)[nH]c2c1)N1CCCCC1	3.3
CCN(CC)C(=O)Cn1nnc(-c2ccc(C)o2)n1	3.2
CCOC(=O)C1=C(C)N=c2s/c(=C\c3ccncc3)c(=O)n2C1c1ccc2c(c1)OCO2 (configuration not stated)	19.7
Cc1cccc(N2CSC3=C(C#N)C(c4ccc(C)o4)CC(=O)N3C2)c1 (configuration not stated)	93.6*	HIV RNase H inh-2=55.3*
COc1cc(OC)c(C2C(C#N)=C(N)OC3=C2C(=O)CC(C)C3)cc1OC (configuration not stated)	2.6
CN1CCN(C(=O)c2ccc3c(=O)n(Cc4ccc(Cl)cc4)c(=S)[nH]c3c2)CC1	-5.2
SMILES	HIV RNase H inh-1	others
CCOCCCn1c(=N)c(C(=O)Nc2cc(C)on2)cc2c(=O)n3ccccc3nc21	-13.6
CCC(C)(C)n1nnnc1C(c1cc(OC)c(OC)c(OC)c1)N1CCN(c2ccccc2)CC1 (configuration not stated)	-14.0
Cc1cccc(N2CC34C=CC(O3)C(C(=O)O)C4C2=O)c1 (configuration not stated)	-7.6
Cn1c(=O)n(C)c2cc(/C=N/n3cnnc3)ccc21	58.6*	HIV RNase H inh-2=0.0
O=C1NCCN1Cc1cccc(Cl)c1	-19.8
CC(C)(C)C1=C(C#N)C(c2cc3c(cc2Br)OCO3)C(C#N)=C(N)O1 (configuration not stated)	-7.6
COc1ccc(-c2nnc3sc(C4CCCCC4)nn23)cc1OC	-0.7
Cc1cc(/N=C/C=C2\N(C)c3ccccc3C2(C)C)n(CCC#N)n1	-22.3
Cc1cc(C(=O)NCc2ccco2)cs1	2.4
COCCn1c(C)cc(C(=O)CSc2nc(C)cc(C)c2C#N)c1C	-60.7
Cc1nn(-c2ccccc2)c2sc(C(=O)N3CCCCC3)cc12	-3.2
Cc1cc(C)nc(NCC(O)CNc2ccccc2Cl)n1 (configuration not stated)	-47.5
N#CC1=C(N)Oc2c(oc(CO)cc2=O)C1c1cccs1 (configuration not stated)	4.2
CCC(=O)N1CCN(c2ccccc2NC(=O)COc2ccccc2Cl)CC1	-8.0
O=S(=O)(Nc1ccc2c(c1)OCO2)c1ccc(Br)s1	13.5
Cc1ccc(-c2ccc(/C=N/c3ncn[nH]3)o2)cc1Cl	-3.7
CCCCC[C@H](O)/C=C/[C@H]1C=CC(=O)[C@@H]1C/C=C\CCCC(=O)O	77.2*	HIV RNase H inh-2=66.9*
CCOc1cc(C2CC(=O)NC(SCC)=C2C#N)ccc1O (configuration not stated)	-13.0
COc1ccc(-n2c(N)c(C(=O)NCC3CCCO3)sc2=S)cc1 (configuration not stated)	6.7
CCOC(=O)Nc1sc2c(c1C(=O)OCC)CCC2	-20.4
COc1ccc(C(c2nnnn2C(C)(C)C)N2CCN(c3nc4ccccc4s3)CC2)cc1 (configuration not stated)	-4.3
N#CC1=C(N)N2C(=C(C#N)C1c1ccccc1)Sc1ccccc12 (configuration not stated)	1.8
Cc1cc(NC(=O)CN2CCCC2c2nc3ccccc3s2)no1 (configuration not stated)	-14.7
CN(C)c1ccc(C(=O)Nc2nnc(-c3ccc(Cl)cc3)o2)cc1	57.1*	HIV RNase H inh-2=31.2
CCOC(=O)C1CCN(c2cc(=O)n(Cc3ccc(F)cc3)c(=O)[nH]2)CC1	-6.2
SMILES	HIV RNase H inh-1	others
Cc1nnc(NC(=O)c2cccc(F)c2)s1	-4.3
O=C(NCc1ccccc1)c1ccc(COCC(F)(F)F)o1	1.7
O=C(c1cc(S(=O)(=O)N2CCCCC2)ccc1F)N1CCCCC1	9.4
CCOc1ccccc1-c1nc(-c2ccc(NC(=O)Cc3ccc(OC)cc3)cc2)no1	64.4*	HIV RNase H inh-2=?
CC1(C)Cc2c(sc3nc(SCC(=O)NCc4ccco4)n(-c4ccccc4)c(=O)c23)CS1	12.6
O=C(NC1CCCc2ccccc21)C1CCN(c2c(N3CCCC3)c(=O)c2=O)CC1 (configuration not stated)	-3.0
COC(=O)c1ccccc1S(=O)(=O)N(Cc1cc2cc3c(cc2[nH]c1=O)OCO3)C1CCCCC1	53.1*	HIV RNase H inh-2=51.6*
CC1=C(C(=O)Nc2cccc(C)n2)C(c2ccc3c(c2)OCO3)C2=C(CC(c3ccco3)CC2=O)N1 (configuration not stated)	-0.9
COc1ccc2[nH]c(=O)c(CNC3CCCCC3)cc2c1	-2.6
CC1(C)C=C(c2ccc(O)cc2)CC(C)(C)N1	-2.2
Cc1cccn2c(=O)c3cc(C(=O)N4CCN(c5ccccc5)CC4)n(C)c3nc12	-6.7
Clc1ccc(-c2ccc(-c3nn4c(-c5ccco5)nnc4s3)o2)cc1	98.6*	HIV RNase H inh-2=?
Cc1sc2nc3c(C(=O)N4CCN(c5ncccn5)CC4)cccn3c(=O)c2c1C	-0.2
COc1ccc(-c2ccc(-c3noc(C(C)C)n3)c(OC)n2)cc1	-0.3
COc1cccc(-n2c(=O)[nH]cc(C(=O)Nc3ccc(NC(C)=O)cc3)c2=O)c1	1.4
Oc1c(Cl)cc(Cl)c2c1NCCC2	79.8*	HIV RNase H inh-2=36.7
Cc1ccccc1N1C(=O)c2sc3nc4c(c(=O)n3c2C1=O)CCC4	88.0*	HIV RNase H inh-2=79.7*
CC(=O)c1sc(-c2c(C)nc3sccn23)nc1C1CCCC1	11.9
CCOC(=O)C(C)Sc1nc2c(c(=O)[nH]c(=O)n2C)n1Cc1ccc(Cl)cc1 (configuration not stated)	71.0*	HIV RNase H inh-2=23.6
CNC(=O)NC(=O)CSc1ccc(NC(C)=O)cc1	-0.4
O=C(CCn1c(=S)[nH]c2ccccc2c1=O)N1CCN(c2ccccn2)CC1	-11.9
O=C1CCCN1CN(C(=O)c1ccccc1)c1ccc(F)cc1	-6.4
COc1ccccc1-c1c(C#N)c(SCC(=O)N2CCCC2)nc(C)c1C(N)=O	65.1*	HIV RNase H inh-2=-1.7
Cn1c(-c2ccc3c(c2)OCO3)cnc1NCc1ccccc1	-5.3
CC(C)c1nc2sc3c(SCC(=O)NCc4ccco4)ncnc3c2c2c1CCC2	71.1*	HIV RNase H inh-2=35.4*
SMILES	HIV RNase H inh-1	others
Nc1nc(N)c2sc3nc4c(cc3c2n1)CCC4	-6.8
Cn1c(COc2ccc(Cl)cc2)nnc1SCC(=O)NC1CCCCC1	10.3
COCCN1C(=O)c2ccccc2C(C(=O)NCCCN2CCCC2=O)C1c1c[nH]c2ccccc12 (configuration not stated)	-5.8
COc1ccc(S(=O)(=O)N(CC(=O)NC2CC2)c2ccc(C)cc2)cc1OC	-1.6
Cc1ccc2nc(Nc3ccc4[nH]c(=O)[nH]c4c3)c(-n3nc(C)cc3C)nc2c1	28.6
CCOC(=O)c1c(NC(=O)c2ccc(-n3cnnn3)cc2)sc2c1CCCC2	85.7*	HIV RNase H inh-2=96.4*
Cc1ccc(Nc2nnc(SCC(=O)NCc3ccco3)s2)cc1	4.3
